Measurements from PubChem BioAssay AID1159580 (chemical genetic matrix, 2015).
In all, about 5,500 compounds went through this assay and about 2,000 (36%) were called active. Another 18% or so got no clear call; they are omitted. Rule as the data show it: active = normalized growth mostly below about 0.91 (no sharp cut-off); inconclusive = no clear call, values can overlap the other calls; inactive = mostly above about 0.92. Some of the results follow.

Experiment: chemical genetic growth profiling, strain panel (AID 1159580);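 also: tested at 20 µM; growth read once vehicle control cultures reached saturation at 30 °C; 1 = growth at the plate median or of vehicle wells; lower values mean less growth of the strain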
Conditions: S. cerevisiae deletion strains, growth OD

Measured: normalized growth

N#Cc1c2ccccc2nc2ccccc12
inactive: locus YDL132W, strain cdc53, active compounds read low 0.885 | locus YDL214C, strain PRR2, active compounds read low 0.743 | locus YER123W, strain YCK3, active compounds read low 0.678 | locus YFR019W, strain FAB1, active compounds read low 0.844 | locus YGR040W, strain KSS1, active compounds read low 0.716 | locus YGR052W, strain FMP48, active compounds read low 0.736 | locus YHR079C, strain IRE1, active compounds read low 0.599 | locus YHR082C, strain KSP1, active compounds read low 0.72 | locus YHR205W, strain SCH9, active compounds read low 0.807 | locus YJL095W, strain BCK1, active compounds read low 0.561 | locus YJL128C, strain PBS2, active compounds read low 0.87 | locus YJR066W, strain TOR1 (second series), active compounds read low 0.728 | locus YJR066W, strain TOR1, active compounds read low 0.615 | locus YKL067W, strain YNK1, active compounds read low 0.744 | locus YKL101W, strain HSL1, active compounds read low 0.761 | locus YLR133W, strain CKI1, active compounds read low 0.737 | locus YML070W, strain DAK1, active compounds read low 0.726 | locus YMR205C, strain PFK2 (second series), active compounds read low 0.761 | locus YNL020C, strain ARK1, active compounds read low 0.717 | locus YNL183C, strain NPR1, active compounds read low 0.584 | locus YNL307C, strain MCK1 (second series), active compounds read low 0.649 | locus YOL136C, strain PFK27, active compounds read low 0.742 | locus YOR119C, strain RIO1, active compounds read low 0.749 | locus YOR231W, strain MKK1, active compounds read low 0.587 | locus YPL204W, strain HRR25, active compounds read low 0.693
active: locus YAR019C, strain CDC15, active compounds read low 0.818 | locus YBL105C, strain PKC1, active compounds read low 0.834 | locus YBR135W, strain CKS1, active compounds read low 0.808 | locus YBR136W, strain MEC1, active compounds read low 0.827 | locus YBR160W, strain CDC28, active compounds read low 0.823 | locus YDL017W, strain CDC7, active compounds read low 0.834 | locus YDL028C, strain MPS1, active compounds read low 0.825 | locus YDL101C, strain DUN1, active compounds read low 0.832 | locus YDL108W, strain KIN28, active compounds read low 0.826 | locus YDR052C, strain DBF4, active compounds read low 0.829 | locus YDR054C, strain cdc34, active compounds read low 0.781 | locus YDR226W, strain ADK1, active compounds read low 0.825 | locus YDR477W, strain SNF1, active compounds read low 0.678 | locus YER133W, strain GLC7, active compounds read low 0.717 | locus YFL009W, strain cdc4, active compounds read low 0.813 | locus YFL029C, strain CAK1, active compounds read low 0.813 | locus YFR003C, strain YPI1, active compounds read low 0.831 | locus YFR028C, strain CDC14, active compounds read low 0.832 | locus YGR092W, strain DBF2, active compounds read low 0.196 | locus YHR030C, strain SLT2, active compounds read low 0.693 | locus YIL147C, strain SLN1, active compounds read low 0.822 | locus YJL157C, strain FAR1, active compounds read low 0.675 | locus YJR016C, strain ILV3, active compounds read low 0.816 | locus YKL048C, strain ELM1, active compounds read low 0.746 | locus YKL193C, strain SDS22, active compounds read low 0.803 | locus YKL203C, strain TOR2, active compounds read low 0.693 | locus YLR113W, strain HOG1, active compounds read low 0.638 | locus YLR403W, strain SFP1, active compounds read low 0.605 | locus YMR001C, strain CDC5, active compounds read low 0.818 | locus YMR277W, strain FCP1, active compounds read low 0.817 | locus YNL006W, strain LST8, active compounds read low 0.829 | locus YNL161W, strain CBK1, active compounds read low 0.823 | locus YNL207W, strain RIO2, active compounds read low 0.822 | locus YNL222W, strain SSU72, active compounds read low 0.825 | locus YOL078W, strain AVO1, active compounds read low 0.803 | locus YOR061W, strain CKA2, active compounds read low 0.677 | locus YOR329C, strain SCD5, active compounds read low 0.829 | locus YPL031C, strain PHO85, active compounds read low 0.616 | locus YPL153C, strain RAD53, active compounds read low 0.659 | locus YPL209C, strain IPL1, active compounds read low 0.833 | locus YPL256C, strain CLN2, active compounds read low 0.708 | locus YPR025C, strain CCL1, active compounds read low 0.82 | locus YPR106W, strain ISR1, active compounds read low 0.862 | locus YPR111W, strain DBF20, active compounds read low 0.843 | strain NNK1, active compounds read low 0.846 | strain TSCII, active compounds read low 0.811
